Data reported in PubChem BioAssay AID1159580 (chemical genetic matrix, 2015).
Out of some 5,500 compounds screened, about 2,000 (36%) were called active. Another 18% or so got no clear call; they are omitted. No stated cut-off is given here; in the data, active means normalized growth mostly below about 0.91 (no sharp cut-off); inconclusive means no clear call, values can overlap the other calls; inactive means mostly above about 0.92. The list shows a part of the results.

Assay: chemical genetic growth profiling, strain panel (AID 1159580);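 further: tested at 20 µM; growth read once vehicle control cultures reached saturation at 30 °C; 1 = growth at the plate median or of vehicle wells; lower values mean less growth of the strain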
Details: growth OD

Measured: normalized growth

CCCCCCCCNC(C)C(O)c1ccc(SC(C)C)cc1 (stereo not drawn)
active: S. cerevisiae deletion strains, locus YKL009W, strain mrt4, hits give low values 0.843 | S. cerevisiae deletion strains, locus YKL160W, strain elf1, hits give low values 0.0721 | S. cerevisiae deletion strains, locus YKL190W, strain CNB1, hits give low values 0.0442 | S. cerevisiae deletion strains, locus YKR001C, strain vps1, hits give low values 0.0592 | S. cerevisiae deletion strains, locus YKR026C, strain gcn3, hits give low values 0.0783 | S. cerevisiae deletion strains, locus YKR091W, strain srl3, hits give low values 0.0575 | S. cerevisiae deletion strains, locus YLL001W, strain dnm1, hits give low values 0.0576 | S. cerevisiae deletion strains, locus YLL026W, hits give low values 0.0545 | S. cerevisiae deletion strains, locus YLL041C, strain sdh2, hits give low values 0.0563 | S. cerevisiae deletion strains, locus YLR027C, strain aat2, hits give low values 0.053 | S. cerevisiae deletion strains, locus YLR039C, strain RIC1, hits give low values 0.0765 | S. cerevisiae deletion strains, locus YLR058C, strain SHM2, hits give low values 0.0441 | S. cerevisiae deletion strains, locus YLR102C, strain apc9, hits give low values 0.0595 | S. cerevisiae deletion strains, locus YLR221C, strain rsa3, hits give low values 0.0556 | S. cerevisiae deletion strains, locus YLR258W, strain gsy2, hits give low values 0.0584 | S. cerevisiae deletion strains, locus YLR262C, strain YPT6 (second series), hits give low values 0.0924 | S. cerevisiae deletion strains, locus YLR262C, strain YPT6, hits give low values 0.0999 | S. cerevisiae deletion strains, locus YLR268W, strain sec22, hits give low values 0.0594 | S. cerevisiae deletion strains, locus YLR320W, strain mms22, hits give low values 0.0684 | S. cerevisiae deletion strains, locus YLR330W, strain CHS5, hits give low values 0.0493 | S. cerevisiae deletion strains, locus YLR342W, strain FKS1 (second series), hits give low values 0.06 | S. cerevisiae deletion strains, locus YLR342W, strain FKS1, hits give low values 0.0614 | S. cerevisiae deletion strains, locus YLR357W, strain rsc2, hits give low values 0.111 | S. cerevisiae deletion strains, locus YLR370C, strain arc18, hits give low values 0.0598 | S. cerevisiae deletion strains, locus YLR371W, strain rom2, hits give low values 0.0595 | S. cerevisiae deletion strains, locus YLR384C, strain iki3, hits give low values 0.0596 | S. cerevisiae deletion strains, locus YLR418C, strain cdc73, hits give low values 0.0837 | S. cerevisiae deletion strains, locus YML016C, strain PPZ1, hits give low values 0.0438 | S. cerevisiae deletion strains, locus YML032C, strain rad52, hits give low values 0.0627 | S. cerevisiae deletion strains, locus YML120C, strain ndi1, hits give low values 0.0554 | S. cerevisiae deletion strains, locus YML124C, strain tub3, hits give low values 0.0561 | S. cerevisiae deletion strains, locus YMR058W, strain fet3, hits give low values 0.0583 | S. cerevisiae deletion strains, locus YMR078C, strain ctf18, hits give low values 0.0681 | S. cerevisiae deletion strains, locus YMR125W, strain sto1, hits give low values 0.0638 | S. cerevisiae deletion strains, locus YMR129W, hits give low values 0.057 | S. cerevisiae deletion strains, locus YMR205C, strain PFK2, hits give low values 0.0745 | S. cerevisiae deletion strains, locus YMR223W, strain ubp8, hits give low values 0.0556 | S. cerevisiae deletion strains, locus YMR231W, strain pep5, hits give low values 0.0629 | S. cerevisiae deletion strains, locus YMR263W, strain SAP30, hits give low values 0.0563 | S. cerevisiae deletion strains, locus YMR307W, strain GAS1, hits give low values 0.113 | S. cerevisiae deletion strains, locus YNL067W, strain RPL9B, hits give low values 0.0464 | S. cerevisiae deletion strains, locus YNL071W, strain lat1, hits give low values 0.0586 | S. cerevisiae deletion strains, locus YNL128W, strain TEP1, hits give low values 0.0711 | S. cerevisiae deletion strains, locus YNL209W, strain ssb2, hits give low values 0.057 | S. cerevisiae deletion strains, locus YNL233W, strain BNI4, hits give low values 0.0511 | S. cerevisiae deletion strains, locus YNL248C, strain rpa49, hits give low values 0.0589 | S. cerevisiae deletion strains, locus YNL250W, strain rad50, hits give low values 0.849 | S. cerevisiae deletion strains, locus YNL271C, strain bni1, hits give low values 0.501 | S. cerevisiae deletion strains, locus YNL298W, strain CLA4, hits give low values 0.357 | S. cerevisiae deletion strains, locus YNL307C, strain MCK1, hits give low values 0.0662 | S. cerevisiae deletion strains, locus YNL322C, strain KRE1 (second series), hits give low values 0.0644 | S. cerevisiae deletion strains, locus YNR049C, strain mso1, hits give low values 0.0544 | S. cerevisiae deletion strains, locus YNR052C, strain pop2, hits give low values 0.0594 | S. cerevisiae deletion strains, locus YOL006C, strain TOP1, hits give low values 0.0984 | S. cerevisiae deletion strains, locus YOL012C, strain htz1 0.143 | S. cerevisiae deletion strains, locus YOL147C, strain pex11, hits give low values 0.056 | S. cerevisiae deletion strains, locus YOR001W, strain rrp6, hits give low values 0.0598 | S. cerevisiae deletion strains, locus YOR061W, strain CKA2, hits give low values 0.0463 | S. cerevisiae deletion strains, locus YOR069W, strain VPS5, hits give low values 0.0445 | S. cerevisiae deletion strains, locus YOR070C, strain gyp1, hits give low values 0.0552 | S. cerevisiae deletion strains, locus YOR080W, strain dia2, hits give low values 0.0613 | S. cerevisiae deletion strains, locus YOR083W, strain WHI5, hits give low values 0.0558 | S. cerevisiae deletion strains, locus YOR106W, strain vam3, hits give low values 0.0599 | S. cerevisiae deletion strains, locus YOR136W, strain idh2, hits give low values 0.0657 | S. cerevisiae deletion strains, locus YOR144C, strain elg1, hits give low values 0.0549 | S. cerevisiae deletion strains, locus YOR184W, strain ser1, hits give low values 0.0604 | S. cerevisiae deletion strains, locus YOR265W, strain rbl2, hits give low values 0.056 | S. cerevisiae deletion strains, locus YOR270C, strain vph1, hits give low values 0.0763 | S. cerevisiae deletion strains, locus YOR290C, strain snf2, hits give low values 0.0566 | S. cerevisiae deletion strains, locus YOR316C, strain cot1, hits give low values 0.057 | S. cerevisiae deletion strains, locus YPL051W, strain arl3, hits give low values 0.0586 | S. cerevisiae deletion strains, locus YPL055C, strain LGE1, hits give low values 0.0576 | S. cerevisiae deletion strains, locus YPL078C, strain atp4, hits give low values 0.0619 | S. cerevisiae deletion strains, locus YPL106C, strain sse1, hits give low values 0.0837 | S. cerevisiae deletion strains, locus YPL240C, strain hsp82, hits give low values 0.0552 | S. cerevisiae deletion strains, locus YPR119W, strain clb2, hits give low values 0.0589 | S. cerevisiae deletion strains, locus YPR163C, strain tif3, hits give low values 0.0677 | S. cerevisiae deletion strains, locus YPR167C, strain met16, hits give low values 0.0591 | S. cerevisiae deletion strains, strain wtn01, hits give low values 0.0573 | S. cerevisiae strains, strain wild type, hits give low values 0.0449
inactive: S. cerevisiae deletion strains, locus YKL068W, hits give low values 1.02 | S. cerevisiae deletion strains, locus YKL085W, strain MDH1 (second series), hits give low values 0.936 | S. cerevisiae deletion strains, locus YKL085W, strain MDH1, hits give low values 0.936 | S. cerevisiae deletion strains, locus YLR113W, strain HOG1, hits give low values 1.04 | S. cerevisiae deletion strains, locus YNL183C, strain NPR1, hits give low values 0.916 | S. cerevisiae deletion strains, locus YOR231W, strain MKK1, hits give low values 0.892 | S. cerevisiae deletion strains, locus YPL256C, strain CLN2, hits give low values 0.981 | S. cerevisiae deletion strains, locus YPR141C, strain kar3, hits give low values 1.06
